Screens deposited in PubChem BioAssay by National Center for Advancing Translational Sciences (NCATS).
Pf growth 48h = P. falciparum growth inhibition at 48 hours (one generation); P. falciparum luciferase growth in erythrocytes, 48 h; Potency, µM (series often up to 28.7 µM), most hits filed as inhibitors; hit rate 5.9% among 310,000
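Firefly luciferase activity from engineered P. falciparum reports growth; inhibitors lower the luminescent signal. Cultures contained 2% hematocrit erythrocytes at 0.1% final parasitemia.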
Pf growth 96h = inhibits malaria parasite growth, 96 h | P. falciparum luciferase reporter growth, 96 h | Potency, µM (highest dose often 28.7 µM), most hits filed as inhibitors | hit rate 6.9% among 320,000 | AID 504834
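P. falciparum expressing integrated firefly luciferase, in erythrocytes at 2% hematocrit, 0.05% parasitemia, incubated with compounds 96 h at 37 C, 5% CO2. Growth inhibition read as loss of luminescence; two-generation exposure targets delayed-death apicoplast inhibitors.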
SARS PLP yeast = SARS-CoV PLP inhibition in yeast | hit rate 0.19% among 330,000 | Potency, µM (top dose mostly 32.9 µM), hits mostly activators | AID 485353 | S. cerevisiae expressing SARS-CoV PLpro, growth rescue; calls by dose curve; further: nearly all actives have a fitted effect of over 55% in size
NS1 function inh = blocks influenza NS1 protein function. Potency, µM (series often up to 46.1 µM). hit rate 0.4% among 270,000; calls by dose curve; further: actives are rising curves; nearly all actives have a fitted effect of over 50% in size
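OD600 was taken as the measure of yeast growth restored by compound in an NS1-expressing S. cerevisiae strain. Cells had been washed out of glucose medium and diluted 1:100 into galactose -URA medium, pH 6.0.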
Hits are given with their value; - = inactive; ? = inconclusive; . = no result given. The list is not random: actives were taken first. Their share in the collection is about 10%. Unless noted, the call rests on the fitted dose curve; in most records, active means well fitted inhibition curve with a large enough effect; inconclusive means small, poorly fitted or top-dose-only effect, or another doubt; inactive means no such curve, though single readings can be large or run the other way.

SMILES	Pf growth 48h	Pf growth 96h	SARS PLP yeast	NS1 function inh
CC(=O)[C@H]1CC[C@H]2[C@@H]3C=CC4=CC(=O)CC[C@@]4(C)[C@@H]3CC[C@]12C	?	-	.	.
COc1ccc2[nH]c(=O)c(CN(CCc3ccccc3)Cc3nnnn3CC3CCCO3)cc2c1 (stereo not drawn)	-	.	-	-
COc1ccc(OC)c(-n2c(SCC(=O)Nc3cc(C)on3)nnc2-c2c[nH]c3ccccc23)c1	.	4.7µM	-	-
CCCC(=O)NC(Nc1cccc(C(F)(F)F)c1)C(Cl)(Cl)Cl (stereo not drawn)	?	1.9µM	-	-
COc1ccc(CNC(=O)CN(C(=O)CCC(=O)Nc2nccs2)c2ccc3c(c2)OCO3)cc1	-	-	-	-
CC1=CC(C)(C)N(C(=O)C(C)N2C(=O)c3ccccc3C2=O)c2c(C)cc(C)cc21 (stereo not drawn)	10µM	.	-	-
O=C(c1cnn2c(C(F)(F)F)cc(-c3ccccc3)nc12)N1CCC2(CC1)OCCO2	.	15µM	-	-
COc1ccc(N2C3=C(C(=O)CC(C)(C)C3)C(c3cnn(C)c3)C3=C2CC(C)(C)CC3=O)cc1	7.4µM	4.1µM	-	-
Cc1c(Cl)cccc1Nc1nc(N)nc(CN2CCc3ccccc3C2)n1	9.3µM	.	-	-
CC1(C)Cc2c(cnn2-c2ccccc2)C(NC(=O)c2ccoc2)C1 (stereo not drawn)	10µM	?	-	-
CCn1nc(C)c(CNC(=O)c2cc(COc3ccc(C)nc3)on2)c1C	-	-	-	-
COc1cc(OC)cc(-c2cc3nc(C)c(CCC(=O)NC(C)CCc4ccco4)c(C)n3n2)c1 (stereo not drawn)	9.3µM	-	-	-
Cc1ccc(NC(=O)CN(C)C(=O)COC(=O)c2nc3nccc(C)n3n2)cc1	-	-	-	.
CC(=O)n1cc([C@H]2C=C(C(=O)Nc3ccccc3)O[C@@H](OCc3ccc(CO)cc3)C2)c2ccccc21	8.3µM	12µM	-	?
CNC(=S)N1C2CCC1CC(NC(=O)NC13CC4CC(CC(C4)C1)C3)C2 (stereo not drawn)	11.7µM	?	?	-
OCCC1CN(Cc2ccon2)CCN1Cc1ccccc1 (stereo not drawn)	-	-	-	-
C/C(=N\NC(=O)c1ccc(OC2OCCOC2Oc2ccc(C(=O)N/N=C(\C)c3ccncc3)cc2)cc1)c1ccncc1 (stereo not drawn)	1.7µM	?	-	-
Cc1ccccc1NC(=O)c1cc(=O)c2ccccc2o1	-	-	-	-
O=C(CS(=O)CC(=O)N(c1ccccc1)C(C(=O)NC1CCCCC1)c1ccco1)Nc1ccc(F)cc1 (stereo not drawn)	?	7.4µM	-	-
COc1ccc(CCNC(=O)CC2SC(=NCCc3ccccc3)NC2=O)cc1OC (stereo not drawn)	13µM	9.3µM	-	-
CC12CCC(=O)N1C(C(=O)NNC(=O)COc1ccccc1F)CS2 (stereo not drawn)	-	-	-	.
CN(C)c1cccc(C(=O)Nc2cc(C(F)(F)F)ccc2-n2cnc3ccccc32)c1	12µM	?	-	-
CCn1ncc(CN2CCCC(C(=O)Nc3cccc(-c4cc5ccccc5[nH]4)c3)C2)c1C (stereo not drawn)	4.1µM	-	-	?
COc1ccc(NC(=O)CSc2nc3ccccc3c(=O)n2CCCN2CCCCC2)c(OC)c1	.	9.3µM	-	-
NNC(=O)c1cc2ccccc2cc1NS(=O)(=O)c1ccccc1	5.9µM	?	-	-
SMILES	Pf growth 48h	Pf growth 96h	SARS PLP yeast	NS1 function inh
O=C(O)c1ccc(C2NCC(c3ccccc3Cl)c3c2[nH]c2ccccc32)cc1 (stereo not drawn)	-	-	-	-
C=CCn1c(=NC(=O)c2ccco2)sc2cc(C(=O)OCC)ccc21	-	6.57µM	-	-
CN1N=C(C(=O)N2CCCC(N3CCN(c4ccc(F)cc4)CC3)C2)CCC1=O (stereo not drawn)	-	?	-	-
COc1ccc(CCNC(=O)C2CCCN2C(=O)Nc2ccc(F)cc2)cc1OC (stereo not drawn)	-	-	-	-
CCO[C@@H]1OC(C(N)=O)=C[C@H](c2cn(C(C)=O)c3ccccc23)[C@H]1CCCO	-	-	-	-
Cc1cc2c(cc1C)CSC(c1ccccc1O)SC2	-	.	-	-
Cc1cccc(C(=O)NCCC(=O)NCc2ccccc2Cl)c1	-	-	-	.
O=C(c1ccc2ccccc2n1)N1CCN(c2ccccc2O)CC1	?	13µM	-	-
CCN1C(=NCc2cc(OC)c(OC)c(OC)c2)N[C@@H](c2ccccc2)C(C(=O)OC)=C1C	-	4.7µM	-	-
O=C(Nc1cccc(Cl)c1)Nc1nc(-c2ccc(Cl)cc2)cs1	?	-	-	-
COc1ccc2c(c1)c(CC(=O)Nc1ccc(C)cc1)c(C)n2C(=O)c1ccc(Cl)cc1	.	-	-	-
O=C(O)c1ccc(N=Cc2c(O)[nH]c(=O)[nH]c2=O)cc1	-	-	-	-
CC(=O)Nc1cccc(NC(=O)C(=O)NCC(c2ccco2)N2CCc3ccccc3C2)c1 (stereo not drawn)	12µM	?	-	.
N#CCCN(C(=O)COC(=O)c1ccc2ccccc2n1)c1ccccc1	-	-	-	.
Cn1c(N)c(C(=O)COC(=O)/C=C/c2ccc(Cl)c(Cl)c2)c(=O)n(C)c1=O	.	.	-	.
COc1ccc(/C=c2\sc3nc(=O)c(C)nn3c2=O)c(OC)c1	-	-	-	.
COc1ccc2[nH]c3c(N4CCN(Cc5ccc6c(c5)OCO6)CC4)ncnc3c2c1	4.15µM	5.86µM	-	-
CC(C)(C)C(=O)Nc1ccc(Sc2ccc([N+](=O)[O-])cc2)cc1	?	2.33µM	-	-
CC(C)(C)NC(=S)N/N=C/c1cccnc1	-	-	-	-
O=c1cc(N2CCCCC2)c(-c2ccccc2)nn1Cc1ccccc1Cl	3.3µM	2.6µM	-	-
COc1ccc(NC(=O)n2ncc3cc(Cl)ccc32)cc1OC	-	-	-	-
Cc1ccc(OCCNC(=O)c2ccccc2OCc2c(C)noc2C)cc1	?	?	-	.
CCOc1ccc(-c2ncncc2-c2ccc(OC)cc2)c(O)c1	7.4µM	?	-	-
Cc1ccc2nc(-c3ccccn3)cc(C(=O)N3CCN(c4ncccn4)CC3)c2c1	-	2.6µM	-	-
O=C(NC1(Cc2ccccc2)CCN(CCc2cccs2)C1=O)c1ccccc1 (stereo not drawn)	-	?	-	.
SMILES	Pf growth 48h	Pf growth 96h	SARS PLP yeast	NS1 function inh
COc1ccc(Nc2c3c(nc4ccc(C)cc24)CCC3)cc1	8.3µM	-	-	-
Cc1occc1-c1nnc(SCC(=O)N2CCN(c3ccccc3F)CC2)n1C	-	3.7µM	-	-
CCN(Cc1cc2cc(OC)ccc2[nH]c1=O)C(=O)Cc1ccc(OC)cc1	?	-	-	-
CN1CCc2nc3ccccc3c(C(=O)OCC(=O)N(CCC#N)c3ccccc3)c2C1	?	13µM	-	-
O=C(Nc1ccc(F)cc1F)NC1CCCCCCC1	-	-	-	-
Cc1nnc(SCC(=O)NC2CC2)n1-c1ccccc1	-	4.65µM	?	-
CCC(C(=O)NC1CCCC1)N(C(=O)Cn1nnc(-c2ccc(C)o2)n1)c1ccccc1OC (stereo not drawn)	?	-	-	-
COCC(=O)N1CCCC(CNS(=O)(=O)c2ccc(OC)cc2)C1 (stereo not drawn)	-	10.4µM	-	-
Cc1cccc(OCCCC(=O)NNC(=O)c2ccncc2)c1	-	-	-	.
COc1cc(OC)c(C2NC(=O)CCC2[N+](=O)[O-])cc1OC (stereo not drawn)	-	?	-	-
CCOc1ccc(N(C)S(=O)(=O)c2cc(-c3cc(C)no3)ccc2CC)cc1	11.7µM	-	-	-
Oc1c(C(c2ccccn2)N2CCC(Cc3ccccc3)CC2)cc(Cl)c2cccnc12 (stereo not drawn)	2.9µM	-	-	.
